The nature of assay [1]: qHTS assay to identify small molecule antagonists of the estrogen receptor beta (ER-beta) signaling pathway - cell viability counter screen (AID 1259382).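 Note: HEK293T cells carrying ER-beta-UAS-bla reporter stimulated with estradiol; series mostly up to about 92 µM; nearly all actives have a fitted effect of over 55% in size.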 Summed up: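 HEK293T ER-beta-UAS-bla, 2% charcoal-stripped FBS; compounds + 1nM E2 16 hr 37C; CellTiter-Glo luminescence, 30 min RT.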
In general terms: Quantitative high-throughput screening tests each substance at several concentrations.

Assay [2] has as its target Estrogen receptor (Homo sapiens) (UniProt P03372). The assay can be described thus: qHTS assay to identify small molecule agonists of the estrogen receptor alpha (ER-alpha) signaling pathway in the presence of an antagonist (AID 1259383; calls by dose curve; note: top concentration of the series differs between compounds; nearly all actives have a fitted effect of over 15% in size). Summed up:
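ER-alpha agonism measured under antagonist challenge: 10.0nM ICI-182,780 (final) plus compound, 15 concentrations, 22hr, VM7Luc4E2 ERE-luciferase cells. Read by luminescence.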

Assay [3] in a line: qHTS assay to identify small molecule agonists or antagonists of the thyroid stimulating hormone receptor (TSHR) signaling pathway - wild type cell line counter screen (AID 1259384; calls by dose curve). The method, boiled down: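 Wild-type Hek293 cells, 800/well, 18 h at 37C, then compound with Ro20-1724 for 30 min RT. cAMP by HTRF (cAMP-d2/anti-cAMP cryptate), 1 h RT, fluorescence read. 15 concentrations, triplicates.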

Assay [4] concerns the target Thyrotropin receptor (Homo sapiens) (UniProt P16473). The experiment in a line: qHTS assay to identify small molecule antagonists of the thyroid stimulating hormone receptor (TSHR) signaling pathway (AID 1259385; calls by dose curve; note: nearly all actives have a fitted effect of over 20% in size). The method, boiled down: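 TSHR-HEK293 cells (800/well) plated 18 h, then compounds with Ro20-1724 and TSH at 1.5 ng/mL final, 30 min at room temperature. cAMP quantified by HTRF (cAMP-d2/anti-cAMP-cryptate, 1 h); 15 concentrations in triplicate.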

A short description of assay [5]: qHTS assay to identify small molecule agonists of the estrogen receptor alpha (ER-alpha) signaling pathway in the presence of an antagonist - cell viability counter screen (AID 1259386).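 Note: cells exposed to compounds for 22 h at 37 °C before the viability read; nearly all actives have a fitted effect of over 30% in size.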 Note: potency is the fitted concentration of half-maximal effect. Summed up: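 Steps: 5-day stripped-FBS culture; seed and incubate 24hr; add ICI-182,780 (10.0nM final); pin 15-point compound titration; incubate 22hr at 37C; add CellTiter-Fluor at 21hr; read fluorescence.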

For assay [6], the target named is Progesterone receptor (Homo sapiens) (UniProt P06401). The experiment in a line: qHTS assay to identify small molecule agonists of the progesterone receptor (PR) signaling pathway (AID 1346784; calls by dose curve; note: nearly all actives have a fitted effect of over 30% in size; note: potency is the fitted concentration of half-maximal effect). Summed up:
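Seed PR-UAS-bla HEK 293T cells (2% charcoal-stripped FBS), incubate 6 hr at 37C; add compounds in DMSO, 16 hr at 37C; add LiveBLAzer B/G substrate, 2 hr RT; read fluorescence intensity.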

Assay [7] can be described thus: qHTS assay to identify small molecule antagonists of the progesterone receptor (PR) signaling pathway - cell viability counter screen (AID 1346798). Note: series mostly up to about 92 µM; nearly all actives have a fitted effect of over 50% in size. The method, boiled down:
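Measures cytotoxicity in parallel with the PR antagonist reporter read: HEK293T PR-UAS-bla cells get compound and R5020 for 16 hr, and remaining viable cells are quantified by CellTiter-Glo luminescence.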

A short description of assay [8]: qHTS assay to identify small molecule agonists of the progesterone receptor (PR) signaling pathway - cell viability counter screen (AID 1346799; calls by dose curve; note: nearly all actives have a fitted effect of over 45% in size). The method, boiled down: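 Using the same plates as the PR reporter screen, HEK293T PR-UAS-bla cells received compounds for 16 hr at 37C and were then lysed with CellTiter-Glo; luminescence was read 30 min later at room temperature.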

The nature of assay [9]: qHTS assay to identify small molecule antagonists of the TGF-beta/Smad signaling pathway - cell viability counter screen (AID 1346824). Note: nearly all actives have a fitted effect of over 50% in size. The method, boiled down: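 SBE-bla HEK 293T cells, incubated overnight, then compound plus 0.25 ng/mL TGF-beta1 (stock added) for 5 hr at 37 C. Viability was read in the same wells by CellTiter-Glo luminescence after 30 min at room temperature.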

Assay [10] in a line: qHTS assay to identify small molecule agonists of the TGF-beta/Smad signaling pathway (AID 1346859; active = well fitted activation curve with a large enough effect in the signal ratio in the repeat runs, not every such curve was filed as active; the % refers to the signal ratio; note: series mostly up to about 77 µM). Summed up:
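Beta-lactamase reporter activity downstream of Smad binding elements was measured in stably transfected HEK 293T cells; compounds were incubated for 5 hr, substrate for 2 hr at room temperature.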

The target in assay [11] is Thyrotropin-releasing hormone receptor (Homo sapiens) (UniProt P34981). The assay can be described thus: qHTS assay to identify small molecule antagonists of the thyrotropin-releasing hormone receptor (TRHR) signaling pathway (AID 1346877; active = well fitted inhibition curve with a large enough effect in the repeat runs, not every such curve was filed as active; note: series mostly up to about 51 µM). The method, boiled down:
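Human TRHR in HEK293 cells; inhibition of the intracellular calcium rise triggered by 1 nM TRH was followed by fluorescence over 3 min. Compounds were run at 15 concentrations, three replicates each.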

Assay [12] has the same target. The experiment in a line: qHTS assay to identify small molecule agonists of the thyrotropin-releasing hormone receptor (TRHR) signaling pathway (AID 1346891; calls by dose curve;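 note: HEK293 cells expressing TRHR with calcium dye readout; series mostly up to about 58 µM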). Summed up: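 Overnight-plated (18 h, 37 °C, 5% CO2) TRHR-Hek293 cells; 2 h calcium dye at 37 °C; compound in DMSO; 3-min kinetic fluorescence read.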
A short description of assay [13]: Human pregnane X receptor (PXR) small molecule agonists, qHTS cell viability counter screen (AID 1346977). Note: nearly all actives have a fitted effect of over 50% in size. Note: potency is the fitted concentration of half-maximal effect. The method, boiled down:
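After a 5hr pre-incubation, PXR-Luc HepG2 cells received compounds plus positive control in DMSO and were kept 24hr at 37C. Cell viability was quantified by fluorescence from CellTiter-Fluor added for the final hour.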

Assay [14] is described as follows: Caspase-3/7 induction in HepG2 cells by small molecules, qHTS assay (AID 1346978). Note: nearly all actives have a fitted effect of over 15% in size. Summed up:
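Wild-type HepG2 cells, 2,000/well, settled 5 hr at 37 C and 5% CO2, then compound-treated for 17 hr; caspase-3/7 activity read by luminescent Caspase-Glo 3/7 after 30 min at room temperature.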

Assay [15] in a line: Caspase-3/7 induction in CHO-K1 cells by small molecules, qHTS cell viability counter screen (AID 1346979). Note: nearly all actives have a fitted effect of over 35% in size. Note: potency is the fitted concentration of half-maximal effect. Summed up: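 Multiplexed with Caspase-Glo 3/7 in CHO-K1 cells, this counter screen added CellTiter-Fluor after 16hr of compound exposure and recorded fluorescence 1hr later.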
Assay [16] is described as follows: Caspase-3/7 induction in CHO-K1 cells by small molecules, qHTS assay (AID 1346980). Note: nearly all actives have a fitted effect of over 15% in size. Summed up: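 Wild-type CHO-K1 cells exposed to compounds for 17hr at 37 C, 5% CO2. Caspase-3/7 activity then measured by Caspase-Glo 3/7 luminescence after 30min at room temperature.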
A short description of assay [17]: Caspase-3/7 induction in HepG2 cells by small molecules, qHTS cell viability counter screen (AID 1346981). Note: nearly all actives have a fitted effect of over 30% in size. Note: potency is the fitted concentration of half-maximal effect. Summed up:
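The parent HepG2 line is plated at 2,000 cells per well and rested 5 hr before compound pinning from DMSO stocks. Following a 16-hr treatment at 37 C, a fluorogenic live-cell substrate (CellTiter-Fluor) reports viability after 1 hr.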

Assay [18] addresses Nuclear receptor subfamily 1 group I member 2 (Homo sapiens) (UniProt O75469). The assay can be described thus: Human pregnane X receptor (PXR) small molecule agonists, qHTS assay (AID 1346982). Note: nearly all actives have a fitted effect of over 35% in size. The method, boiled down:
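After plating in 5% charcoal-stripped FBS and a 5 hr rest, PXR-Luc HepG2 cells received compounds in DMSO. Following 24 hr at 37 C, ONE-Glo was added and light output read.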

A short description of assay [19]: qHTS assay to identify small molecule agonists of the TGF-beta/Smad signaling pathway - cell viability counter screen (AID 1346829). Note: top concentration of the series differs between compounds; nearly all actives have a fitted effect of over 45% in size. The method, boiled down: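 SBE-bla HEK 293T cells plated overnight, compound exposure 5 hr at 37 C. Viability read in the same wells by CellTiter-Glo luminescence after 30 min at room temperature, following the beta-lactamase read.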

Assay [20] addresses Progesterone receptor (Homo sapiens) (UniProt P06401). The assay can be described thus: qHTS assay to identify small molecule antagonists of the progesterone receptor (PR) signaling pathway (AID 1346795; active = well fitted inhibition curve with a large enough effect in the signal ratio in the repeat runs, not every such curve was filed as active; the % refers to the signal ratio). Summed up:
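Screening used a GripTite HEK293T line with PR-responsive UAS-beta-lactamase. Cells were challenged with compound in the presence of 1 nM R5020 final for 16 hr at 37C; B/G FRET substrate, 2 hr room temperature, fluorescence.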

A number with no mark means an inactive call. Inconclusive results are not listed. The source made the active and inactive calls. Unless noted, calls come from the whole dose curve; as a rule, active = well fitted curve in the direction sought with a large enough effect in the repeat runs; inconclusive = weak or mixed curves; inactive = no such curve, though single readings can be large; an effect the other way counts as inactive or inconclusive.

Progesterone receptor (Homo sapiens), sequence (P06401 whole entry, looked up): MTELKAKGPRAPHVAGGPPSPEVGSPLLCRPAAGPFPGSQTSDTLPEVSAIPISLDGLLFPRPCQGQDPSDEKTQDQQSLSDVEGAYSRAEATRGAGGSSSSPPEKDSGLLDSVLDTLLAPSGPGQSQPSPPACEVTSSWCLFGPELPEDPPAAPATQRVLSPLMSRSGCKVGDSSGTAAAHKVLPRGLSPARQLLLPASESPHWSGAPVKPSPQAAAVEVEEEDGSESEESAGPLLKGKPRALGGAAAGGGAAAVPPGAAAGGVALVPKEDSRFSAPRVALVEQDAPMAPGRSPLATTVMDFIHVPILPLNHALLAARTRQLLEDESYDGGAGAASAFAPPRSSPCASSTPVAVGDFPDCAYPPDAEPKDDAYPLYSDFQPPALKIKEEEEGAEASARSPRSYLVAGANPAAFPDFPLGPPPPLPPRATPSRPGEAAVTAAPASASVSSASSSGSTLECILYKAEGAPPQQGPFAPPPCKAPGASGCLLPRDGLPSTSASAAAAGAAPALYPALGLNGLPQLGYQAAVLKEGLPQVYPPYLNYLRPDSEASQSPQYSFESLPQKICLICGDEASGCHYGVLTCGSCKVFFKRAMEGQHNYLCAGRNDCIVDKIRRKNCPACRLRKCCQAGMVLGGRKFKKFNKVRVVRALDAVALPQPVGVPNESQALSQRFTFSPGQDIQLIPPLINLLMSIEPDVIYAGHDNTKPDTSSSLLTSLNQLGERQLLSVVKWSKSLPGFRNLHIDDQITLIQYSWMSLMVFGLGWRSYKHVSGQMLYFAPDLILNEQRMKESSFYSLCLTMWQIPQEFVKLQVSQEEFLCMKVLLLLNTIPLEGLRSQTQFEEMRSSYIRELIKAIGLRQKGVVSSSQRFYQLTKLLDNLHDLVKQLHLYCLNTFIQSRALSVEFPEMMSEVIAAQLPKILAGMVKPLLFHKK
Thyrotropin-releasing hormone receptor (Homo sapiens), sequence (P34981 whole entry, looked up): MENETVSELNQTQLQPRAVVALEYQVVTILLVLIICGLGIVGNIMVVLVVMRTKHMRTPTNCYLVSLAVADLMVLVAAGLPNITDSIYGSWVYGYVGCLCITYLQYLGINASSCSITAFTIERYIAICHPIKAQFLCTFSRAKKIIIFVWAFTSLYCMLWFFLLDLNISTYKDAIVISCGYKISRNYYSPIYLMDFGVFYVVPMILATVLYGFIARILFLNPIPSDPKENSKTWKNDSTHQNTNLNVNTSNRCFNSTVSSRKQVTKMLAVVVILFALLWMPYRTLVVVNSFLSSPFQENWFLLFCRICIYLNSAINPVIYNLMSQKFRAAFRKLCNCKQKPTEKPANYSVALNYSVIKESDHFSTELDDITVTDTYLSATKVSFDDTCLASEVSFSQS
Thyrotropin receptor (Homo sapiens), sequence (P16473 whole entry, looked up): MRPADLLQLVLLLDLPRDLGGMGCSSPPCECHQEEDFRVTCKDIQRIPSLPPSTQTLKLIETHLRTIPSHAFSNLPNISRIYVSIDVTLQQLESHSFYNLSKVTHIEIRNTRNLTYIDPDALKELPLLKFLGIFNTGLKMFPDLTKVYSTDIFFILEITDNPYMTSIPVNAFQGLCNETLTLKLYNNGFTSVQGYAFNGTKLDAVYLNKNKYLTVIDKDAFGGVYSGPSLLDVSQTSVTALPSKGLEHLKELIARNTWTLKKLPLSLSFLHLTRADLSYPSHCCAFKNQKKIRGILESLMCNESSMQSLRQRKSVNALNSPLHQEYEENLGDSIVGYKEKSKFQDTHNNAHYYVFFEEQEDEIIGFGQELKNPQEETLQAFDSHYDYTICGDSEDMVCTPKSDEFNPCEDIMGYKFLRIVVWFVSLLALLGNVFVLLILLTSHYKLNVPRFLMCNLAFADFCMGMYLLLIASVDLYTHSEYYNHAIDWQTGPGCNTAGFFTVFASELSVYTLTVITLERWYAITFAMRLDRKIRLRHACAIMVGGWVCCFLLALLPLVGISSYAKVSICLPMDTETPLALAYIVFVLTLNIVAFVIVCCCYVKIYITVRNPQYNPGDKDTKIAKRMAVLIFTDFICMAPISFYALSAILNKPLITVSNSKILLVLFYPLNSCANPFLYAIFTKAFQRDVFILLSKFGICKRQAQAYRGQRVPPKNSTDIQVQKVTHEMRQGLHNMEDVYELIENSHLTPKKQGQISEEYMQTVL
Estrogen receptor (Homo sapiens), sequence (P03372 whole entry, looked up): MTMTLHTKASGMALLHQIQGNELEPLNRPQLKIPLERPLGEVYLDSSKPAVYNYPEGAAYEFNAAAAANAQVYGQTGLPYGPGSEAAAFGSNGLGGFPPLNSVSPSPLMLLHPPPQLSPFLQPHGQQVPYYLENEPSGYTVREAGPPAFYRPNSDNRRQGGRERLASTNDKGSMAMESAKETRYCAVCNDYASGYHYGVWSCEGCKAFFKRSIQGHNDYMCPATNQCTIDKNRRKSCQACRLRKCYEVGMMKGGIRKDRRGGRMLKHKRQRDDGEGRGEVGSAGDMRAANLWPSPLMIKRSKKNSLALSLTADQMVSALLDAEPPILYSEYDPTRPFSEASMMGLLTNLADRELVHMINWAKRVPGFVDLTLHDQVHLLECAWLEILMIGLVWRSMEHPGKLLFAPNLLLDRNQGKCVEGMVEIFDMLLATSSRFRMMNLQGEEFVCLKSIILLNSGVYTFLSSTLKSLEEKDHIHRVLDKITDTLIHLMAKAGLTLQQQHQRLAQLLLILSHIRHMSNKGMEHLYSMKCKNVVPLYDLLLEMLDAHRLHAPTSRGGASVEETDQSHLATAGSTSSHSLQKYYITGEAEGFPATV
Nuclear receptor subfamily 1 group I member 2 (Homo sapiens), sequence (O75469 whole entry, looked up): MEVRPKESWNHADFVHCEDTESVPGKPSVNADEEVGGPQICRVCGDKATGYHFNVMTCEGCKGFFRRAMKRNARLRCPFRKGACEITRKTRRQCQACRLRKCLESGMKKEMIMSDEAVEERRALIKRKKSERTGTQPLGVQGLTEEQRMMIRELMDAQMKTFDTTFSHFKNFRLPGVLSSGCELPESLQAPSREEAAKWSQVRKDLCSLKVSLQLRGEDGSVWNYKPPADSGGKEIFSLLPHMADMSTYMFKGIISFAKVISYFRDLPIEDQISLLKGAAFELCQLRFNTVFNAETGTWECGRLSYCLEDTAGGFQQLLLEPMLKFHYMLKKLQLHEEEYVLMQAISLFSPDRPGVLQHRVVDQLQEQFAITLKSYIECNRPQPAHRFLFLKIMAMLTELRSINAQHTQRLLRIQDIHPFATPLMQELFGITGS

For `COc1cc([N+](=O)[O-])ccc1N`, the compound was classed as inactive in assay [1], in [2], in assay [3], in [4], in [9] and in [10]. The compound was called inactive in assay [11], in assay [12], in assay [14] and in assay [16]. For the same compound, the Potency in assay [5] is 38.6 µM (active); in [13] it was 61.1 µM (active); in assay [15], 54.5 µM (active); in [17], 54.5 µM (active). Also, the Potency result in assay [6], in assay [7], in [8] and in assay [18] was “inactive” throughout.
As to `O=C(O)c1c(Cl)ccc(Cl)c1Cl`, the compound was classed as inactive in assay [1], in [2], in [3], in assay [4], in assay [9] and in assay [19]. For the same compound, the outcome in [10], in assay [11], in assay [12], in [14] and in [16] was inactive. The Potency result in assay [5], in assay [6], in assay [7], in assay [8], in [15] and in assay [17] was “inactive” throughout. In addition, the Potency entry in assay [18] was “inactive”.
As for `C=CC(C)(O)CC/C=C(\C)CC` (centres undefined), the call in assay [1], in [2], in assay [3], in assay [4], in [9] and in assay [19] was inactive. Also, the call in [10], in assay [11], in assay [12], in assay [14] and in assay [16] was inactive. Further, the Potency result in [5], in [6], in assay [20], in assay [7], in assay [8] and in [13] was “inactive” in each case. Also, the Potency entry in assay [15] and in assay [17] was “inactive” each time.
As to `NCCc1ccn[nH]1`, the outcome in assay [1], in [2], in [3], in [4], in assay [9] and in assay [19] was inactive. For the same compound, the compound was called inactive in [10], in [14] and in assay [16]. Besides, the Potency result in assay [5], in assay [6], in [20], in assay [8], in assay [13] and in [15] was “inactive” each time. For the same compound, the Potency entry in assay [17] is “inactive”.
As for `O=C1OC(=O)c2ccccc21`, the compound was classed as inactive in [1], in assay [2], in assay [3], in assay [4], in [9] and in assay [19]. The compound was called inactive in assay [10], in assay [11], in assay [12], in [14] and in assay [16]. Also, the Potency result in [5], in assay [20], in assay [7], in assay [13], in assay [15] and in assay [17] was “inactive” each time. For the same compound, the Potency result in assay [18] is “inactive”. In [6], the Potency was 60.8 µM (active).
Take `Cc1ccccc1C(=O)N1CC/C(=N\OS(=O)(=O)O)c2ccc(Cl)cc21`: the compound was called inactive in [1], in assay [2], in assay [3], in assay [4], in assay [9] and in [19]. In addition, the compound was classed as inactive in [10], in assay [11], in assay [12] and in assay [14]. Besides, the Potency result in assay [5], in assay [6], in assay [20], in assay [7], in [8] and in [15] was “inactive” in each case. Moreover, the Potency result in [17] and in [18] was “inactive” in each case.
For the compound `COCC(=O)Nc1c(I)c(C(=O)NCC(O)CO)c(I)c(C(=O)N(C)CC(O)CO)c1I` (centres undefined), the outcome in assay [1], in assay [2], in [3], in assay [4], in assay [9] and in assay [19] was inactive. Moreover, the outcome in assay [10] was inactive. The Potency result in [5], in assay [6], in assay [20], in [7], in assay [8] and in assay [13] was “inactive” throughout. For the same compound, the Potency entry in assay [15], in assay [17] and in [18] was “inactive” in each case.

(Values after PubChem BioAssay (Tox21).)
